# Measurements: PubChem BioAssay (Tox21)
# Where “and” joins values, the source holds several entries; their conditions need not be identical. Equal entries are not always repeated. Results filed as inconclusive are left out. Calls of active or inactive are those of the source. The call rests on the fitted dose curve; in most records, active means well fitted cell-killing curve with a large enough effect in the repeat runs; inconclusive means weak or mixed curves, or effect the other way; inactive means flat fitted curve, though single readings scatter.
# Assay: qHTS RealTime-Glo MT Cell Viability Assay in HEK293 cells - 16 hour (AID 1224872); further: nearly all actives have a fitted effect of over 50% in size; on activity change, negative = cytotoxicity: top concentration of the series differs between compounds
# Details: RealTime-Glo luminescence; series mostly up to 76.8 µM; activity change, negative = cytotoxicity: at the top concentration
# Source text: National Center for Advancing Translational Sciences [NCATS]
# NIH Chemical Genomics Center [NCGC]
# U.S. Environmental Protection Agency [EPA]
# National Institutes of Environmental Health Sciences [NIEHS]
# National Toxicology Program [NTP]
# U.S. Food and Drug Administration [FDA]
# Measure of cell viability is critical in the cell-base assay. Analysis of cell viability is necessary for the characterization of cell responses to cytotoxic drugs and environmental stress. A RealTime-Glo MT Cell Viability Assay to monitor cell viability in real time of continues cell culture during 40 hours of compound treatment was used to screen Tox21 10K library compounds in Hek293 cells. The RealTime-Glo MT Cell Viability Assay is a nonlytic, homogeneous, bioluminescent method to measure cell viability in real time using a simple, plate-based method. The assay involves adding NanoLuc luciferase and a cell-permeant prosubstrate to cells in culture. Viable cells reduce the proprietary prosubstrate to generate a substrate for NanoLuc luciferase. This substrate diffuses from cells into the surrounding culture medium, where it is rapidly used by the NanoLuc Enzyme to produce a luminescent signal. The signal correlates with the number of viable cells, making the assay well suited for cytotoxicity studies.
# Tox21 Assay Protocol Summary:
# The mixture of Hek293 cell suspension and reagents were dispensed at 600cells/6 ul/well in 1536-well tissue culture treated black solid bottom plates using a Multidrop dispenser. After the assay plates were incubated at a 37 C/5% CO2 incubator for 5 hours, 23 nL of compounds dissolved in DMSO, positive and negative controls was transferred to the assay plate by a pintool work station. The plates were incubated at 37 C for 40 hours. The luminescence intensity were measured at 0h, 8h, 16h, 24h, 32h and 40h time points using ViewLux plate reader during compound treatment.
# On the % scale 0 is the no-effect control and ±100 the full control effect; potency means the concentration at half of the fitted maximal effect.
Compound,"activity change, negative = cytotoxicity",Potency
CCCC[P+](C)(CCCC)CCCC,-17.9% (inactive),
CCC(CC)C(C)CCOC(C)=O (stereo not given),13% (inactive),
c1ccc(SSc2ccccc2)cc1,-1.11% (inactive),
C=CCCC(=O)/C=C/C1C(C)=CCCC1(C)C (stereo not given),-20.2% (inactive),
CCCCC/C=C\C/C=C\CCCCCCCC(=O)O,,inactive
Clc1sc(Cl)c(Cl)c1Cl,15.6% (inactive),
C#C[C@]1(OC(C)=O)CC[C@H]2[C@@H]3CCC4=C/C(=N/O)CC[C@@H]4[C@H]3CC[C@@]21CC,,23.9 µM (active)
CC1(C)CCC[C@]2(C)[C@H]3CCO[C@]3(C)CC[C@@H]12,2.39% (inactive),
CC(C)(C)c1ccc(C(O)CCCN2CCC(C(O)(c3ccccc3)c3ccccc3)CC2)cc1 (stereo not given),,6.74 µM (active)
COc1ccc(-c2coc3cc(O)ccc3c2=O)cc1,-5.25% (inactive),
O=C(O)Cc1ccccc1Nc1c(Cl)cccc1Cl,,inactive
O=C(/C=C/c1ccc(O)c(O)c1)O[C@@H](C(=O)O)[C@@H](OC(=O)/C=C/c1ccc(O)c(O)c1)C(=O)O,-0.962% (inactive),
O=C(O)c1cc(N=Nc2ccc([N+](=O)[O-])cc2)ccc1O,-11.5% (inactive),
O=[N+]([O-])c1ccc(F)c(Cl)c1,3.64% (inactive),
CC(=O)CC(=O)Nc1ccc(S(=O)(=O)O)cc1,20.8% (inactive),
O=C1CCc2ccc(OCCCCN3CCN(c4cccc(Cl)c4Cl)CC3)cc2N1,,10.7 µM (active)
O=C(O)CN(CCN(CC(=O)O)CC(=O)O)CC(=O)O,0.0628% [at 2.72 µM] (inactive),
CC(=O)OCC=C(C)C,0.449% [at 35.3 µM] (inactive),
CC(C(=O)O)c1ccc2c(c1)[nH]c1ccc(Cl)cc12 (stereo not given),-0.197% [at 35.3 µM] (inactive),
O=C(O)c1cc(=O)c2ccccc2o1,4.16% [at 35.3 µM] (inactive),

Compound,"activity change, negative = cytotoxicity",Potency
CC(C)NC[C@@H](O)COc1ccc(CC(N)=O)cc1,-2.58% [at 35.3 µM] (inactive),
Cc1cc(C)c(/C=C2\C(=O)Nc3ccccc32)[nH]1,-0.721% [at 35.3 µM] (inactive),
O=c1c(O)c(-c2ccc(O)cc2O)oc2cc(O)cc(O)c12,-2.62% (inactive),
CCOC(=O)Cn1cccc1-c1nc(-c2ccc(OC)cc2)c(-c2ccc(OC)cc2)s1,-18.6% [at 35.3 µM] (inactive),
Cc1cccc(C)c1NC(=O)c1ccc(N)cc1,-1.82% [at 35.3 µM] (inactive),
O=c1oc2cc(O)ccc2c2oc3cc(O)ccc3c12,,21 µM (active)
COc1cc2nc(N3CCN(C(=O)c4ccco4)CC3)nc(N)c2cc1OC,-20% [at 15.8 µM] (inactive),
COC(=O)c1ccccc1C,-6.67% (inactive),
Oc1ccccc1O,,55.6 µM (active) and 49 µM (active)
CCC(C)[O-].CCC(C)[O-].CCOC(=O)/C=C(/C)[O-].[Al+3],5.72% (inactive),
O=S(=O)(O)c1ccc(N=Nc2c(O)ccc3ccccc23)cc1,-38.2% (inactive),
COc1ccc(NC(=O)CC(C)=O)cc1,2.91% (inactive),
CC(=O)c1ccc(C(C)=O)cc1,-0.485% (inactive),
Cc1c(N)cccc1C(F)(F)F,-0.423% [at 35.3 µM] (inactive),
C#C[C@]1(O)CC[C@H]2[C@@H]3[C@H](C)CC4=C(CCC(=O)C4)[C@H]3CC[C@@]21C,-19.1% [at 35.3 µM] (inactive),
CC1(C)CCC[C@]2(C)[C@H]3CC(=O)O[C@]3(C)CC[C@@H]12,-26% (inactive),
C=Cc1ccccc1C=C,21% [at 200 µM] (inactive),
O=c1[nH]c(=O)n([C@H]2C[C@H](O)[C@@H](CO)O2)cc1F,-13.7% [at 35.3 µM] (inactive),
O=C(O)Cc1ccc2c(c1)C(=O)c1ccccc1CO2,0.107% [at 35.3 µM] (inactive),
CCCCCCCCCCCCOC(=O)c1ccc(O)cc1,,44 µM (active)
